In the supplement of paper PMC6992640:

These compounds were tested on WHIM30 (cells of a triple-negative basal-like breast cancer xenograft) (assay: cell viability of combination (% of vehicle); higher = less cytotoxic). Settings: 1 µM; 72 h; partner dose: 10 nM.
Description: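 PDX cells were treated for 72 h with each drug at 1 µM plus carfilzomib (10 nM; 100 nM for WHIM2). Luciferase viability is expressed as percent of vehicle.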

Compound | cell viability of combination
Cc1cc(C(C#N)c2ccc(Cl)cc2)c(Cl)cc1NC(=O)c1cc(I)cc(I)c1[O-].[Na+] (stereo not given) [Closantel Sodium] + CC(C)C[C@H](NC(=O)[C@H](CCc1ccccc1)NC(=O)CN1CCOCC1)C(=O)N[C@@H](Cc1ccccc1)C(=O)N[C@@H](CC(C)C)C(=O)[C@@]1(C)CO1 [Carfilzomib] | 17.8
CCCCCCCCCCCCCCCC[n+]1ccccc1.[Cl-] [Cetylpyridinium Chloride] + CC(C)C[C@H](NC(=O)[C@H](CCc1ccccc1)NC(=O)CN1CCOCC1)C(=O)N[C@@H](Cc1ccccc1)C(=O)N[C@@H](CC(C)C)C(=O)[C@@]1(C)CO1 [Carfilzomib] | 11.9
Cc1cc(C(C#N)c2ccc(Cl)cc2)c(Cl)cc1NC(=O)c1cc(I)cc(I)c1O (stereo not given) [Closantel] + CC(C)C[C@H](NC(=O)[C@H](CCc1ccccc1)NC(=O)CN1CCOCC1)C(=O)N[C@@H](Cc1ccccc1)C(=O)N[C@@H](CC(C)C)C(=O)[C@@]1(C)CO1 [Carfilzomib] | 16.8
CCCCCCCCCCCC[N+](C)(C)CCOc1ccccc1.[Br-] [Domiphen Bromide] + CC(C)C[C@H](NC(=O)[C@H](CCc1ccccc1)NC(=O)CN1CCOCC1)C(=O)N[C@@H](Cc1ccccc1)C(=O)N[C@@H](CC(C)C)C(=O)[C@@]1(C)CO1 [Carfilzomib] | 9.06
CCCCCCCCCCCCCCCC[N+](C)(C)C.[Br-] [Cetrimonium Bromide (CTAB)] + CC(C)C[C@H](NC(=O)[C@H](CCc1ccccc1)NC(=O)CN1CCOCC1)C(=O)N[C@@H](Cc1ccccc1)C(=O)N[C@@H](CC(C)C)C(=O)[C@@]1(C)CO1 [Carfilzomib] | 12
